PubChem BioAssay

test: fission yeast growth modulation, primary screen, strain 972, OD600, 24 h, no modulator (AID 1090);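 further: basal condition with compound alone and no growth modifier present; test concentration not given here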; conditions: S. pombe 972 growth, higher = more signal, called active from +8 up or from −8 down

z-score, inactive:
COc1ccc(NC(=O)O[C@H]2[C@H](OC(=O)c3cc4ccccc4[nH]3)[C@@H](OC(=O)c3cc4ccccc4[nH]3)[C@@H](OC)O[C@@H]2CO)cc1 -0.519
C=C(CCCC)C(=O)CC[C@H](OC(=O)c1cccnc1)c1ccc(OCCO)cc1 -3.48
C=CCN1C(=O)[C@]2(Cc3ccccc3)N=C(c3ccc(OCCCO)cc3)O[C@@H]2c2ccccc21 -0.694
CC(=O)NCCCC[C@@H]1NC(=O)[C@H]2C[C@@H](C(=O)NCCCCCNC(=O)CS)[C@@H](c3ccc(O)cc3)N2C1=O 0.0772
C=CCC(OC(C)=O)[C@@H]1[C@@H](N(Cc2cc3ccccc3o2)C(=O)Cc2ccc(OC)cc2)c2cc(OCCCO)ccc2N1C(=O)c1ccc2ccccc2c1 (stereo not given in full) 0.568
CC(c1ccccc1)C(O)C1C=CC2C(=O)N(c3ccccc3)C(=O)C2N1Nc1ccccc1 (stereo not given) 1.23
COc1ccc([C@H]2C[C@H]3C(Br)=C[C@@]2(CO)C(=O)[C@]32CO2)cc1 -3.35
COCCOC(=O)N1C(=O)[C@@]2(c3cc(C#CCCO)ccc31)[C@H](c1ccc(OCCO)cc1)N1[C@H](c3ccccc3)[C@H](c3ccccc3)OC(=O)[C@H]1[C@@H]2C(N)=O 0.245
CCCCN1CC=CC23O[C@@H]4/C=C\CCCOC(=O)C4[C@H]2C(=O)N(CCCCCO)[C@@H]3C1=O (stereo not given in full) -0.392
NCCCCCCNC(=O)[C@H]1C[C@H]2C(=O)N[C@@H](Cc3ccccc3)C(=O)N2[C@H]1c1cccc(OCCO)c1 0.269
COc1ccc([Si](C)(C)[C@@H]2[C@@H](CCn3cc(CCO)nn3)O[C@]3(C(=O)N(Cc4cccc(N5C(=O)c6cccc7cccc5c67)c4)c4ccccc43)[C@H]2C)cc1 1.56
CC(=O)Nc1cc(Br)ccc1C(=O)NCc1ccccc1 -6.28
CCCCCN1CC=CC23O[C@@H]4C=CCOC(=O)[C@@H]4[C@H]2C(=O)N(C(C)CO)[C@@H]3C1=O (stereo not given in full) -0.226
CCOC(=O)C1=C[C@@H](C(C)C)N(S(=O)(=O)c2ccc(C)cc2)[C@H]1c1ccccc1F 1.51
CS(=O)(=O)CCOC(=O)C1=CC(CCCO)=CC(C2CC2)N(Cc2cc3c(cc2Br)OCO3)C=C1C(=O)OCCS(C)(=O)=O (stereo not given) -1.87
Cc1c(NC(=O)/C(C#N)=C/c2cccc([N+](=O)[O-])c2)c(=O)n(-c2ccccc2)n1C -2.55
C=CCN1Cc2ccccc2[C@@H]2OC(c3ccc(OCCCO)cc3)=N[C@]2(CCS(=O)(=O)c2ccccc2)C1=O 1.45
C=CCNC(=O)[C@@H]1[C@H]2C(=O)O[C@H](c3ccccc3)[C@H](c3ccccc3)N2[C@H](c2ccc(OCCO)cc2)[C@@]12C(=O)N(C(=O)OCCOC)c1ccc(C#CCC(C(=O)OC)C(=O)OC)cc12 0.552
CN1C(=O)C2C=CC(C(O)C=Cc3ccc([N+](=O)[O-])cc3)N(Nc3ccccc3)C2C1=O (stereo not given) -1.18
COCCOC(=O)N1C(=O)[C@@]2(c3cc(C#CC4=CCCCC4)ccc31)[C@H](c1ccc(OCCO)cc1)N1[C@H](c3ccccc3)[C@H](c3ccccc3)OC(=O)[C@H]1[C@@H]2C(=O)N1CCc2cc(OC)c(OC)cc2C1 0.535
CC(C)CN1C(=O)[C@@]2(c3ccc([N+](=O)[O-])cc3)CC(=O)N(C3CCCCC3)[C@@H]2c2ccc(CO)cc21 0.612
C#CCN1[C@H](/C=C/C2CC2)[C@H](Cc2ccccc2)OC(=O)[C@@H]1Cc1ccccc1 0.241
COc1ccccc1CN1C(=O)c2ccccc2[C@@]2(Cc3ccccc3N(CCCN(C)C)C2=O)[C@@H]1c1ccc(CO)cc1 -1.23
COC(=O)[C@@]1(CCC(=O)OC(C)(C)C)N=C(c2ccc(OCCCO)cc2)O[C@H]1c1ccccc1 -2.78
O=C(O)[C@@]1(CCS(=O)(=O)c2ccccc2)N=C(c2ccc(OCCCO)cc2)O[C@H]1c1ccccc1 -5.25
C=CCN(Cc1ccccc1)C(=O)C(c1cccs1)N(C(=O)/C=C\C(=O)O)c1ccc(CCOCCO)cc1 (stereo not given) 0.246
CC(C)NC(=O)[C@@H]1c2ccccc2C(=O)N(C(C)C)[C@H]1c1ccc(CO)cc1 0.458
C=CCC(OC(C)=O)[C@@H]1[C@@H](N(Cc2ccc(-c3cccc(C(F)(F)F)c3)o2)C(=O)c2cccc3ccccc23)c2cc(OCCCO)ccc2N1C(=O)Cc1ccc2ccccc2c1 (stereo not given in full) -0.463
COc1ccc([Si](C)(C)[C@@H]2[C@@H](CCn3cc([C@H](O)c4ccccc4)nn3)O[C@]3(C(=O)N(Cc4cccc(N5CCC5=O)c4)c4ccccc43)[C@H]2C)cc1 1.23
O=C(NCCN1CCOCC1)[C@@H]1c2ccccc2C(=O)N(Cc2cc(C(F)(F)F)cc(C(F)(F)F)c2)[C@H]1c1ccc(CO)cc1 -0.091
C=C(CCCC)/C(=C/C[C@H](OC(C)=O)c1ccccc1OCCO)c1cnc2ccccc2c1 -0.654
COC(=O)[C@@]1(Cc2ccc(OC)cc2)[C@H]2c3cc(C(=O)N4CCCC4)n(CCc4ccc(O)c(O)c4)c3C[C@H]2CN1C(=O)c1ccccc1 0.208
Cc1ccc(S[C@]2(C(=O)NCC(C)C)CC(=O)N(Cc3cc(C(F)(F)F)cc(C(F)(F)F)c3)[C@@H]2c2ccc(CO)cc2)cc1 -0.924
O=C(NC1CC1)[C@@H]1c2ccccc2C(=O)N(C2Cc3ccccc3C2)[C@H]1c1ccc(CO)cc1 0.682
O=C1OCCC=C[C@H]2OC34C=CCN(CCN5CCOCC5)C(=O)[C@H]3N(CCCCCO)C(=O)[C@@H]4C12 (stereo not given in full) -0.0455
